# Marburg entry inh – qHTS for inhibitors of binding or entry into cells for Marburg Virus; Marburg virus pseudotyped entry inhibition, cell reporter; Potency, µM (top dose mostly 37.8 µM), for inactives: at the highest dose activity change, negative = inhibition, hits mostly inhibitors; 300,000 tested, 1.8% active; AID 540276, 2011; calls by dose curve; tested in HEK293 cells; note: potency is the fitted concentration of half-maximal effect; % is set by controls: 0 for no effect and ±100 for the full control effect
# Pf growth 48h – Primary qHTS for delayed death inhibitors of the malarial parasite plastid, 48 hour incubation; P. falciparum luciferase growth in erythrocytes, 48 h; Potency, µM (series often up to 28.7 µM), inactives show at the highest dose activity change, negative = inhibition, usual class: inhibitors; 310,000 tested, 5.9% active; note: potency is the fitted concentration of half-maximal effect; % is set by controls: 0 for no effect and ±100 for the full control effect
#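 Firefly luciferase activity from engineered P. falciparum reports growth; inhibitors lower the luminescent signal. Cultures contained 2% hematocrit erythrocytes at 0.1% final parasitemia.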
# Shiga toxin inh – A qHTS for Small Molecule Inhibitors of Shiga Toxin. Vero cells, Shiga toxin protein synthesis inhibition reporter. inhibition, % at 38.7 µM. 290,000 tested, 9.2% active. AID 2315, 2010; in the data active = inhibition mostly above about 28%, no sharp cut-off; inactive = mostly below about 43%; note: 0% is about no effect
# Pf growth 96h – Primary qHTS for delayed death inhibitors of the malarial parasite plastid, 96 hour incubation | 320,000 tested, 6.9% active | AID 504834, 2011 | P. falciparum luciferase reporter growth, 96 h | Potency, µM (titrated, usually from 28.7 µM), for inactives: at the highest dose activity change, negative = inhibition, most hits filed as inhibitors; note: potency is the fitted concentration of half-maximal effect; % is set by controls: 0 for no effect and ±100 for the full control effect
#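 Delayed-death screen, second-generation endpoint: infected erythrocytes, 2% hematocrit, 0.05% parasitemia final; 96 hours at 37 C, 5% CO2; luciferase detection reagent; luminescence decrease equals reduced growth.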
# CHX counter – Cycloheximide Counterscreen for Small Molecule Inhibitors of Shiga Toxin; cell reporter, cycloheximide protein synthesis inhibition counterscreen; max response, %; 300,000 tested, 12% active; in the data active = max response mostly above about 13%, no sharp cut-off; inactive = mostly below about 14%; note: read at 38.3 µM for the half of the compounds with a filed dose; 0% is about no effect
# LASV entry inh – qHTS for Inhibitors of binding or entry into cells for Lassa Virus. Lassa virus pseudotype entry inhibition, cell reporter. Potency, µM (highest dose often 37.9 µM), for the others: at the highest dose activity change, negative = inhibition, most hits filed as inhibitors. 300,000 tested, 1.2% active. AID 540256, 2011; calls by dose curve; tested in HEK293 cells; note: potency is the fitted concentration of half-maximal effect; % is set by controls: 0 for no effect and ±100 for the full control effect; nearly all actives have a fitted effect of over 50% in size
# An asterisk follows results filed as active; u = inconclusive; x = not tested or not shown; + = active, no number; [ ] = dose if it differs, or a comment. This is a sample that favours compounds with a hit; in the whole collection about 19% have one here. Unless noted, calls come from the whole dose curve; as a rule, active = well fitted inhibition curve with a large enough effect; inconclusive = small, poorly fitted or top-dose-only effect, or another doubt; inactive = no such curve, though single readings can be large or run the other way.
SMILES,Marburg entry inh,Pf growth 48h,Shiga toxin inh,Pf growth 96h,CHX counter,LASV entry inh
Clc1ccc(Cc2noc(Cc3ccccc3)n2)cc1Cl,0.0%,8.7%,-2.7,-19.9%,1.9,21.9%
COc1ccc(N(C(C)=O)C2C=CS(=O)(=O)C2)c(OC)c1 (stereo not given),3.7%,35.8%,27.7,10.4µM*,-0.6,1.8%
COc1cccc(-c2nnc(NC(=O)c3ccc(S(=O)(=O)N4CCOCC4)cc3)o2)c1,u,u,-16.1,106.0%,-1.7,u
COc1cccc(N/C(C)=C/C(=O)c2ccc(Br)cc2)c1,8.2%,190.9%,31.7,-22.4%,20.7,u
CCOC(=O)c1sc(NC(=O)Nc2ccc(Cl)cc2)cc1C,u,4.15µM*,67.2*,u,46.4*,u
CCOC(=O)C1(Cc2ccccc2C)CCCN(Cc2cc(OC)c(O)c(OC)c2)C1 (stereo not given),-0.3%[46.1 µM],u,38.1*,-27.4%,12.7*,u
COc1ccc(CC(=O)N(C)CC(=O)Nc2ccccc2SC)cc1,-22.1%[46.1 µM],-4.0%,-8.6,11.3%,-4.4,8.9%
CCOc1ccccc1OCCn1ncc2ccc(OC)c(OC)c2c1=O,-19.2%[46.1 µM],-11.4%,26.8,u,18.1*,16.0%
N#Cc1nc(Nc2cc(F)cc(F)c2)c2ncn(CC(F)F)c2n1,x,u,x,0.294µM*,x,x
Cc1csc(NC(=O)CSc2sc3c(O)cc(=O)[nH]c3c2C#N)n1,-5.5%[46.1 µM],27.8%,18.4,2.08µM*,3.6,13.1%[46.1 µM]
COC(=O)c1ccc(NC(=O)CSc2nccn2CCc2ccccc2)cc1,13.2%,66.3%,88.0,x,43.5*,2.3%
O=C(c1ccc(Cl)c([N+](=O)[O-])c1)N1CCN(c2ccccn2)CC1,u,-9.9%,22.1,10.4%,-2.3,2.4%
CSc1sc(C(=O)OC(C)C)c2c1C(=O)CC(C)(C)C2,13.7%[46.1 µM],7.38µM*,-8.0,u,1.9,13.7%[46.1 µM]
Clc1ccc(CNCCCSc2ncccn2)cc1Cl,u,30.8%,0.7,u,1.7,-3.9%[46.1 µM]
CCN(CC)CC(=O)Nc1ccc(C)cc1Br,-5.0%,10.9%,40.3*,x,26.7*,u
COc1ccc(C2(c3ccc(OC)cc3)NC(=O)N(CC(=O)Nc3ccccc3)C2=O)cc1,u,u,-8.1,u,-0.9,u
Cc1ccc(-n2c(C)cc(C(=O)COc3c(CO)cc(F)cc3CO)c2C)cc1C,u,u,-9.4,9.28µM*,-2.2,u
N=C(SC1CC(=O)N(c2ccc(F)cc2)C1=O)N1N=C(c2ccccc2)CC1c1ccccc1 (stereo not given),u,2.08µM*,4.3,33.3%,-2.3,19.4%
COC(=O)CNC(=O)c1cc(-c2ccncc2)nc2c(C)c(Cl)ccc12,-9.4%[46.1 µM],u,-17.6,-55.5%,-4.1,3.1%
CC(=O)N1CCN(S(=O)(=O)c2cccc(C(=O)Nc3nc4ccccc4[nH]3)c2)CC1,4.8%[46.1 µM],u,20.1,1.85µM*,12.1,-0.7%
COc1ccccc1N1CCN(Cc2cc3c(cc2O)OCO3)CC1,-8.8%[46.1 µM],14.7µM*,-2.8,-14.9%,-4.4,-13.0%[46.1 µM]
CCn1cc(C(=O)NC(=S)Nc2sc3c(c2C(=O)OC)CCCCCC3)cn1,u,6.5%,-6.6,u,3.6,u
N/C(=N\OC(=O)/C=C/c1ccccc1Cl)c1ccccn1,9.2µM*,394.7%,47.2,27.3%,20.2,-23.1%
Cc1ccc(CNC(=O)COc2ccc(S(=O)(=O)N3CCOCC3)cc2)cc1,-0.1%[46.1 µM],11.7%,x,u,x,19.0%
CN=CC1=C(O)c2ccccc2C1=O,8.2%,30.2%,75.9*,-20.1%,41.5*,17.2%
SMILES,Marburg entry inh,Pf growth 48h,Shiga toxin inh,Pf growth 96h,CHX counter,LASV entry inh
Cc1[nH]c2ccccc2c1-c1csc(N)n1,u,0.7%,7.0,175.0%,-2.8,-5.0%[46.1 µM]
Cc1ccc(N/N=C2\CS(=O)(=O)N(C)c3ccsc32)cc1,u,u,65.7*,u,51.1*,6.9%[46.1 µM]
O=c1c2ccccc2ncn1Cc1ccc(Cl)cc1,18.0%[46.1 µM],7.4%,-11.1,u,0.6,14.9%[46.1 µM]
Cc1onc(-c2ccccc2Cl)c1C(=O)NCc1ccc2c(c1)cc(C)n2C,x,10.4µM*,2.0,u,-5.0,x
COc1ccc(Cc2nc3ccc(C(=O)N(C)C(C)c4ccon4)cc3o2)cc1 (stereo not given),u,-3.2%,49.2*,3.9%,40.7*,u
Cc1c(Cl)cccc1NC(=O)CCN1C(=O)C2CC=CCC2C1=O (stereo not given),8.7%,12.6%,-9.4,5.22µM*,-5.0,0.2%
CC(=O)c1ccc2c(c1)CC(C)C(=O)N2C (stereo not given),5.3%,22.3%,-15.9,-14.0%,2.7,-2.5%
CCC(c1nnnn1Cc1ccc2c(c1)OCO2)N1CCN(c2ccccc2)CC1 (stereo not given),-6.5%,11.7µM*,-9.4,20.7%,1.7,0.0%
COc1ccc(C2(NC(C)=O)CCN(C(=O)CCC(=O)O)CC2)cc1,12.6%,x,-10.2,9.4%,-6.6,0.7%
CCCCCc1ccc(OCCCC[n+]2ccccc2)c(CCCCC)c1,u,0.928µM*,31.2,-1.8%,-5.4,u
CC1CCCC(C)N1C(=O)c1cccc2c1-c1ccccc1/C2=N/O (stereo not given),u,-2.2%,-6.3,-3.1%,-1.5,14.3%
CCOc1ccc(N=Cc2c(O)c3ccccc3oc2=O)cc1,23.0%,3.8%,77.6*,2.9%,26.1*,10.4%
CCC(Sc1ncnc2c1nnn2-c1ccc(F)cc1)C(=O)OC (stereo not given),1.7%,36.3%,3.1,x,15.5,15.6%
CCOC(=O)c1sc(=NC(=O)c2ccc(OC)c(OC)c2)n(C)c1C,1.3%,9.4%,85.5*,10.4%,37.2,-3.7%
Cc1ccc(N2C(=O)N(CC(=O)Nc3cccc(C)c3C)C(=O)C2C)cc1 (stereo not given),13.4%,15.1%,x,97.0%,x,5.9%
O=C(/C=C/c1ccc(Cl)c(Cl)c1)NCc1ccco1,16.9%,-27.2%,+,1.85µM*,10.9,u
CC1CCC(=C(C#N)C(=O)Nc2cccc(Cl)c2)CC1 (stereo not given),1.1%,u,19.3,14.7µM*,23.9*,1.8%
CCN1CCN(C(c2cccs2)C(C)NC(=O)c2ccco2)CC1 (stereo not given),12.9%,-10.3%,-5.9,4.4%,0.1,2.8%
COc1ccc(CC(=O)Nc2ccc(F)c(F)c2F)cc1S(=O)(=O)N1CCOCC1,u,11.7µM*,x,u,x,9.0%
Cc1ccc(/C=C/C(=O)O)cc1S(=O)(=O)N1CCc2ccccc2C1,-9.4%[46.1 µM],-32.5%[1.15 µM],-12.7,13.2%,-5.1,13.8%
CC(=O)c1ccc(S(=O)(=O)N2CCN(C(=O)c3ccc(N)c([N+](=O)[O-])c3)CC2)cc1,-4.5%,u,x,u,x,-22.5%
CCC(O)CNc1nc(SC)nc2sc3c(c12)CCN(C)C3 (stereo not given),-0.6%,x,-10.0,x,-0.5,17.4%
N=c1c2c(-c3ccccc3)c(-c3ccccc3)n(Cc3ccco3)c2ncn1CCCO,5.62µM*,u,-2.7,13.1µM*,-5.2,u
